# This excerpt belongs to a sample that is enriched for hits.
# Pf Dd2 growth: inhibitors of Plasmodium falciparum Dd2 growth | P. falciparum Dd2 growth, SYBR Green, 72 h | Potency, µM (titrated, usually from 28.9 µM), without a hit: at the highest dose activity, negative = inhibition, usual class: inhibitors | 4.3% of 120,000 active | AID 1347417; active = well fitted inhibition curve with a large enough effect;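 note: plate controls were DMSO vehicle for no effect and reference drug for full effect; nearly all actives have a fitted effect of over 65% in size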
#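 Infected erythrocytes (Dd2, 0.3% parasitemia, 2.5% hematocrit final) are added to compound in RPMI-1640/Albumax II medium, grown 72 h at 37C in low oxygen, then lysed with saponin/Triton-X containing SYBR Green and read by fluorescence.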
# Active calls of the source: *; i = inactive; [ ] = dose if it differs, or a comment. Potency is the fitted concentration of half-maximal effect.
SMILES,Pf Dd2 growth
O=C(Cn1c(=O)c2c(n1Cc1ccccc1)CN(Cc1ccccc1)CC2)NCc1cccc(Cl)c1,i
CCC(=O)N1CCCC(c2nc(-c3ccccc3)no2)CCNC(=O)CC1 (stereo not given),31%
CN1CCCC2(CCN(S(=O)(=O)c3ccc(F)c(F)c3F)C2)C1=O (stereo not given),-24%
CCCCOC(=O)c1ccc(Nc2nnc(-n3nc(C)cc3C)c3ccccc23)cc1,-10%
COc1ccc(N2CC(C(=O)NCc3ccc(F)cc3)NC2=O)cc1 (stereo not given),i
COc1ccc(C(=O)N[C@H]2CO[C@H]3[C@@H]2OC[C@@H]3Nc2nccc(C(C)(C)C)n2)cc1,-14%[44.1 µM]
COc1ccc(-c2nc(C3CC(=O)N(c4ccc(F)c(Cl)c4)C3)no2)c(C)c1 (stereo not given),84%
CCCn1c(C)c(CC(=O)N(C)Cc2nnc(C)o2)c2c1CC(C)(C)CC2=O,-19%
COc1ccc(/C=C/C(=O)Nc2sc3c(c2C(N)=O)CCCC3)cc1,5%
COc1ccc(CC(=O)N2CCC(c3n[nH]c(=O)n3-c3ccc(C)cc3)CC2)cc1Cl,-21%
Cc1ccc(C)c(Cn2c(=O)n(Cc3ccc(C(=O)NC4CCN(Cc5ccccc5)CC4)cc3)c(=O)c3ccccc32)c1,-3%
COc1ccc2nc(C[C@@H]3C[C@@H](C(C)C)[C@H](CNC(=O)CCCC(=O)O)C=C3C)[nH]c2c1,-12%
COc1cc2c(cc1C(=O)N1CC[C@@](O)(C3CCOCC3)[C@H](C)C1)CCC2,-15%
Cc1cnc(C(=O)N2CCCCCCNC(=O)[C@@H]3C[C@@H](C(=O)N4CCc5ccccc5C4)C[C@@H]32)cn1,-16%
CCc1ccc(NC(=O)c2ccc3c(c2)N(CC)C2CCCCCN2C3=O)cc1 (stereo not given),-8%
CCS(=O)(=O)N1CCCCCCNC(=O)[C@@H]2C[C@@H](C(=O)N3CCc4ccccc4C3)C[C@@H]21,i
CC[C@@]1(O)CCN(C(=O)CCn2nc(C)c(C(C)=O)c2C)C[C@H]1O,-4%
O=C(Nc1ccc(Oc2ccccc2)cc1)O[C@@H]1CO[C@H]2[C@@H]1OC[C@@H]2NC(=S)Nc1ccccc1,7%
COc1cc(Cl)cc(C(=O)N2CCC3(CCCNC3)C2)c1 (stereo not given),-16%
Cc1nc(N2CCC(C(O)c3nccn3C)CC2)c2sccc2n1 (stereo not given),-1%
COc1ccc(N2CCN(C(=O)c3cn(C4CCCCC4)c(=O)c4c3c3ccccc3n4C)CC2)cc1,5µM*
Cc1ccc2nc3n(c2c1)[C@@H](CNCc1ccccc1)COC3,i
COc1cccc(C(=O)N2CCC(n3cc(-c4nc(-c5ccccc5)no4)nn3)CC2)c1,-7%
COc1ccc(-c2cc(-c3cccnc3)c3cncn3c2)cn1,-1%[44.1 µM]
c1ccc(Cn2cc(CN3CCCOCC3)c(-c3cc4ccccc4o3)n2)cc1,11µM*
SMILES,Pf Dd2 growth
COC[C@@H]1CN(C(=O)COc2ccc(Cl)cc2C)C[C@H]1C(N)=O,1%
Nc1c(C(=O)Nc2cccc(C(F)(F)F)c2)c2ccccn2c1C(=O)c1ccccc1,i
Cc1ccc(CN2CCC[C@H]2c2nc(-c3ccc(OC4CCCCC4)nc3)no2)cc1,-13%[44.1 µM]
FC(F)(F)c1cccc(C2=NOC3(CCN(Cc4ccccc4)CC3)C2)c1,-28%
COc1cc(NC(=O)CCC2CCN(C(=O)c3ccccc3)CC2)cc(OC)c1,i
CCc1nnc(SCc2nc(-c3ccc(OC)c(OC)c3)oc2C)c2cc3sc(C)cc3n12,39%
CCOCCN1CCN([C@@H]2c3ccccc3C3(CCNCC3)[C@H]2O)CC1,6%
COc1ccc(-c2nccc3c(=O)cc(N4CCOCC4)oc23)cc1OC,-4%[44.1 µM]
Cc1ccc(Cl)cc1N1CCN(c2ncnc3onc(-c4ccc(F)cc4)c23)CC1,-12%
CC(=O)N1CCC2(CC1)CN(C(=O)NC(C)C)Cc1ccccc1O2,9%
CCC(=O)N1CCN(C2CCN(CCOC)C2=O)CC1 (stereo not given),-6%
Cc1cc(=O)[nH]c(NCCNc2nccc(-c3cccnc3)n2)n1,0%
Cc1cnc(C(=O)N2CCCCCCN(C)C(=O)[C@@H]3CCC[C@@H]32)cn1,-7%
COc1ccc(CN2C(=O)COC[C@H]2C(=O)N2CCC(C)CC2)c(OC)c1,20%
O=C1Cc2c(-c3cccc(C(F)(F)F)c3)n[nH]c2CN1Cc1ccccc1,i
CC(=O)Nc1ccc(S(=O)(=O)NC[C@@H]2C=C(C)[C@H](CC(=O)NCCN(C)C)C[C@H]2C(C)C)cc1,-2%
COC(=O)[C@@H]1Cc2c([nH]c3ccccc23)[C@H]2C[C@@H](NCCCn3ccnc3)C[C@@H](c3ccc(Cl)c(F)c3)N21,3.2µM*
COc1ccc(C)cc1NC(=O)c1oc2ccc(S(=O)(=O)N(C)C3CCCCC3)cc2c1C,29%
Cc1cccc(CNC(=O)Cn2c(-c3cccs3)cc3ccccc32)c1,11µM*
O=C1N(Cc2ccccc2F)CCOC12CCN(Cc1ccc(F)cc1F)CC2,2.5µM*
C=Cc1cccc(-c2nccn2-c2cccc(CN)c2)c1,-28%
Cc1cccc(C)c1CN1CC2(COCC1=O)CN(c1ccc(C(F)(F)F)cn1)C2,-1%[44.1 µM]
CCC(=O)Nc1ccc([C@H]2OCC(=O)N(Cc3ccc(F)cc3)[C@@H]2CO)cc1,12%[44.1 µM]
CC(=O)N1CC2(Cc3ccccc31)CN(C(=O)Cc1ccc(F)cc1)C2,i
Cc1ccc(C(=O)N2CCC(Oc3ccccc3-c3nc(-c4ccncc4)no3)C2)cn1 (stereo not given),i
SMILES,Pf Dd2 growth
Fc1ccc(Cc2nc3nccc(-c4ccc5c(c4)OCCCO5)n3n2)cc1,14µM*
CC(C)(C)c1cc(C[C@H]2CNCC[C@H]2CC(=O)N2CCC(Cc3ccccc3)CC2)no1,7.9µM*
O=C(COc1cccc(-c2nnc3n2CCCC3)c1)N1CCN(c2ccccc2F)CC1,5µM*
Cc1cc(C(=O)Nc2ccc([C@H]3OCC(=O)N(Cc4nccn4C)[C@@H]3CO)cc2)n(C)n1,13%
CN(C)C[C@@H]1CN(Cc2ccccc2)C[C@H]1N,-16%
Cc1ccc(-c2nnc(Nc3ccc(S(N)(=O)=O)cc3)c3ccccc23)cc1S(=O)(=O)N1CCCCC1,19%
CNC(=O)N1CCC(C2CCN(C(=O)Cc3ccsc3)C2)CC1 (stereo not given),-8%
COCCCNC(=O)c1cc2c(=O)[nH]c(C)cn2n1,21%
COc1cccc(CNC(=O)N2CCCC(Cn3c(C)nc4cccnc43)C2)c1 (stereo not given),-23%
COCCN(C)C(=O)C1(C)CN(Cc2ccccc2)Cc2ccc(NCC(C)C)nc21 (stereo not given),i
O=C(O)C[C@@H]1CCN(C(=O)c2cccs2)C[C@@H]1CCN1CCN(c2cccc(C(F)(F)F)c2)CC1,-48%
O=C(CCc1ccnc(N2CCCC2)c1)NCc1ccc(F)c(Cl)c1,3.2µM*
CCn1cc(CN2CCCCCCNC(=O)[C@@H]3CCC[C@@H]32)cn1,i
Cc1cc(CNC(=O)CC2C=CS(=O)(=O)C2)c2[nH]c(-c3ccccc3)c(C)c2c1 (stereo not given),-4%
CC(C)C[C@@H]1N[C@H](C(=O)NC2CC2)Cc2cn(Cc3nccn3C)c3cccc1c23,11µM*
O=C(C1COc2ccccc2O1)N(Cc1cccnc1)c1nc2ccc(F)cc2s1 (stereo not given),i
O=c1[nH]c(C2CCCN(Cc3ccc(Cl)cc3)C2)nc2ccc(F)cc12 (stereo not given),8.9µM*
Cc1c(F)cccc1NC(=O)N1CC(c2nnc(-c3ccncc3)o2)C2(CCOCC2)C1 (stereo not given),i
CC(C)Oc1ccc(CNC(=O)CC2CCOCC2)cc1,12%
CN(C)C[C@@H]1CN(C2CCOCC2)C[C@H]1N,53%

# From PubChem
